Assay results reported in paper PMC9574860, “Chemical Toolkit for PARK7: Potent, Selective, and High-Throughput” (Journal of Medicinal Chemistry, 2022).
Out of some 7,900 compounds screened, about 400 (5.1%) showed an effect of 50% or more. The sample as a whole holds a higher share of strong results than the screen did.

The compounds below were run against Parkinson's disease protein 7 (PARK7/DJ1) (human, UniProt Q99497) (assay: primary screen, percent inhibition; read as competition with a fluorescent probe by fluorescence polarization; higher = more effect of the substance). Conditions: 100 µM.
Procedure: The screen was conducted using the conditions as described above in 1536-well plates (Corning 3724) with a reaction volume of 8 μL per well. The compound library containing 7887 covalent fragments was purchased at Enamine Ltd. and received as 100 mM DMSO stocks in 384 well LDV Echo plates (Labcyte LP-0200). Stock solutions of 0.26 μM PARK7 and 80 nM JYQ-107 were prepared. Using a Labcyte Echo550 acoustic dispenser, 8 nL of the DMSO stock solution of the library compounds was transferred from the source plates into the empty 1536-well screening plates to obtain a 100 μM final compound concentration. Next, PARK7 (6 μL, final concentration 0.2 μM) was dispensed using a Biotek MultiflowFX liquid dispenser and incubated for 2 h, followed by dispensing the probe JYQ-107 (2 μL, final concentration 20 nM). After 2 h incubation, the FP signal was recorded on a BMG Labtech PHERAstar plate reader (λex/em 480/520 nm). The relative loss of FP signal compared with reference controls was used to calculate the remaining enzyme activity.

Parkinson's disease protein 7 (PARK7/DJ1), sequence (Q99497 whole entry, looked up, the tested form may be a part): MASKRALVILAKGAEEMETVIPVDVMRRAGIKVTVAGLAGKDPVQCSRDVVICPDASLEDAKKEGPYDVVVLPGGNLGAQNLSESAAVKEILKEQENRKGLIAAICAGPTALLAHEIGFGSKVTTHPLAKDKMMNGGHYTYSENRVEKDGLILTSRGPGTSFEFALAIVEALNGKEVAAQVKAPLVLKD

Structure (SMILES)	Inhibition %
CS(=O)(=O)NC1CCCN(C(=O)C=Cc2cccnc2)C1 (stereo not drawn)	5.3%
O=S(=O)(F)c1ccc(C(F)(F)F)nn1	8.52%
C=CC(=O)NCCC1CCCCO1 (stereo not drawn)	2.29%
Cc1csc(C(C#N)=Cc2cccc3c2OCCCO3)n1	1.3%
Cn1cc(C=C(C#N)C(=O)NCCc2ccccc2)cn1	9.69%
O=C(O)CC1OB(O)c2ccccc21 (stereo not drawn)	0.686%
C=CC(=O)NCCc1nc2c(C)cccc2o1	9.51%
CS(=O)(=O)Nc1ccc(C(=O)CCl)cc1	75.1%
C=CC(=O)Nc1c(C)nn(C)c1N1CCC1	87.1%
C=CC(=O)NC(C)(C)c1cnn(C)c1	3.17%
CN(CCOc1ccc(Cl)cc1)C(=O)CCl	63.6%
NC(=O)CCc1ccc(C(=O)CCl)cc1	82.5%
CN(Cc1cc(Cl)cc(Cl)c1)C(=O)CCl	32.4%
Cc1noc(C)c1CNC(=O)CCl	46.7%
CCOc1cc(C)c(C(C)C)cc1S(=O)(=O)n1ccnc1	6.3%
CC1CC1C(=O)N1CCC(CS(=O)(=O)F)C1 (stereo not drawn)	96.8%
Cc1ccc(S)nn1	28.1%
CCN(CC)C(=O)Oc1ccc(N2CCCC2)cc1	-3.98%
C=CC(=O)NCc1ccc2c(c1)OCO2	11.2%
CC1CN(CC2OCCO2)CCC1c1ccccc1 (stereo not drawn)	8.86%
CC1(S(=O)(=O)NC2CN(c3ccc(F)cc3)C2=O)CC1 (stereo not drawn)	10.3%
N#Cc1cc(N2CCCC2)c2ccccc2n1	3.59%
CN(C)C=CC(=O)c1cc2ccccc2o1	0.589%
O=C(CCl)Nc1ccc2c(c1)NC(=O)CO2	32.7%
O=C1OCCC1Sc1nnc(C2CCCCC2)o1 (stereo not drawn)	66.7%
Cl.O=C(CCl)c1c[nH]c2ncccc12	10.6%

Structure (SMILES)	Inhibition %
C=CC(=O)NCc1ccnc(C)n1	7.47%
O=C(Nc1ccc(Cl)cc1)N1CCCCC1C1OCCO1 (stereo not drawn)	5.3%
CC(CC(O)c1ccc(F)cc1)Nc1ccc(C#N)nc1 (stereo not drawn)	9.7%
O=C(O)CCN1C(=O)CSC1=O	13%
CC(=O)Nc1cccc2c1CCN(C1CC(C)OC1=O)C2 (stereo not drawn)	1.86%
O=C1CC2(CCCC2)N1	4.3%
CNC(=O)c1ccc(NC(=O)CCl)cc1	16.6%
CC1(C)OB(c2cc(Cl)cc(Cl)c2)OC1(C)C	81%
Cc1cccc(N(Cc2ccccc2)C(=O)CCl)c1	9.42%
N#CC1(CC2CO2)CCC1 (stereo not drawn)	3.78%
O=C(O)Cc1ccc(CS)cc1	58.7%
C=CC(=O)N(CC)C1CCS(=O)(=O)C1 (stereo not drawn)	-4.06%
Cc1cc(NC(=O)CCl)ccc1Br	32.6%
Cc1ccc(NC(=O)NC(=O)CCl)cc1	8.73%
CC1c2cccn2CCN1C(=O)n1ccnc1 (stereo not drawn)	22%
O=C(CCl)Nc1ccc2c(c1)OC(F)(F)O2	37.9%
CN1CCC(n2cc(-c3ccc(S(=O)(=O)F)cc3)nn2)C1=O (stereo not drawn)	9.08%
Cc1cc(C(=O)Nc2cccc(S(=O)(=O)F)c2)nn1C(C)(C)C	32.8%
O=C(O)c1ccnc(S)c1	11.8%
Cc1ccc(CNC(=O)CCl)s1	3.17%
Cc1cc(SC#N)cc(C)c1NC(=O)CCl	4.28%
CNC(=O)Cn1nc(-c2ccc(F)cc2)oc1=O	16.9%
CN(CC(=O)Nc1ccc(Cl)cc1)C(=O)CCl	75.9%
O=c1c2ccccc2ncn1CCS(=O)(=O)F	14.1%
CC(=O)N(C)Cc1ccc(C(=O)CCl)cc1	79.8%
O=C(c1cccs1)N1CCCC(S(=O)(=O)F)C1 (stereo not drawn)	73.5%

Structure (SMILES)	Inhibition %
CCOc1cc(C)ccc1S(=O)(=O)n1cccn1	0.108%
CC1CN(C(=O)C=Cc2ccnn2C)CC(C)N1.Cl (stereo not drawn)	14.8%
O=C(c1cccs1)N1CCC(CS(=O)(=O)F)C1 (stereo not drawn)	97.1%
CC1CC(n2cnc3c2c(=O)n(C)c(=O)n3C)C(=O)O1 (stereo not drawn)	8.16%
Cc1cc(B2OC(C)(C)C(C)(C)O2)on1	27.5%
CCC(=O)Nc1ccc(C(=O)CCl)cc1	4.09%
Cc1cc(NS(=O)(=O)C2=CCCCC2)c[nH]c1=O	48.5%
O=C(CCl)Nc1ccc(N2CCCC2=O)cc1	9.28%
Cc1ccc(C(=O)CCl)s1	28.1%
CC1(C)OB(Cc2cc(F)cc(F)c2)OC1(C)C	6.97%
Cc1ccccc1OCC1CO1 (stereo not drawn)	13.4%
O=C(CCl)N1CCOC1=O	31.6%
O=C(CCl)NCc1ccc(Cl)cc1	2.75%
CCCC(NC(=O)CCl)c1ccccc1 (stereo not drawn)	14.5%
O=C(CCl)Nc1ccc2c(c1)OCO2	46.5%
Cn1nccc1[C@@H]1OCC[C@H]1CN1CC=C(B(O)O)CC1	44.8%
Cc1cccc(OCCNC(=O)n2ccnc2)c1	92.6%
O=C(Cc1ccc(S(=O)(=O)F)cc1)NC1CCCC1	2.81%
C=CC(=O)N1C[C@@]2(C)CS(=O)(=O)C[C@@]2(C)C1	5.67%
C=CC(=O)Nc1cnn(C2CCOCC2)c1C	8.19%
C=CC(=O)N1CCOC(C)(C(F)F)C1 (stereo not drawn)	7.7%
C=CC(=O)N1CCC(c2ncc(C)s2)CC1	1.87%
O=C(CCl)N1CCN(c2ccccc2[N+](=O)[O-])CC1	80.7%
CN(CC(=O)Nc1cccc(Cl)c1)C(=O)CCl	93.8%
Cc1nn(C)c(Cl)c1C=CC(=O)N1CCNC(C)C1.Cl (stereo not drawn)	11%
N#Cc1ncn(CC2CCCO2)n1 (stereo not drawn)	1.91%
